From PubChem BioAssay (NCATS)
Inconclusive results are not listed. A call without a number means that no potency is given here. Active and inactive are the calls of the source. Unless noted, calls come from the whole dose curve; as a rule, active = well fitted curve in the direction sought with a large enough effect; inconclusive = small, poorly fitted or top-dose-only effect, or another doubt; inactive = no such curve, though single readings can be large; an effect the other way counts as inactive or inconclusive.

System: not listed separately
Experiment: qHTS Validation Assay to Find Inhibitors of Chronic Active B-Cell Receptor Signaling (AID 485345; active = well fitted curve in the direction sought with a large enough effect in the main read-out, with a control signal flat, not every such curve was filed as active)
Details: ABC-DLBCL cells, chronic BCR signaling reporter, CBG luciferase; series mostly up to 46.1 µM
How it was run: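 TMD8 ABC-DLBCL cells stably carrying doxycycline-inducible IkappaBalpha–green luciferase fusion plus unfused red luciferase; compounds 46 uM to 3 nM, 4 h at 37C with doxycycline. Corrected green/red luminescence ratio normalized to 10 uM MG-132 and basal cell wells; curves fitted.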

Row | SMILES | Potency
1 | CC(CCc1ccc(O)cc1)NCCc1ccc(O)c(O)c1 (configuration not stated) | inactive
2 | NCCc1cnc[nH]1 | inactive
3 | CN(C)CCOC(c1ccccc1)c1ccccc1 | inactive
4 | NC12CC3CC(CC(C3)C1)C2 | inactive

Target: Beta-2 adrenergic receptor (Homo sapiens) (UniProt P07550)
Sequence (P07550 whole entry, looked up): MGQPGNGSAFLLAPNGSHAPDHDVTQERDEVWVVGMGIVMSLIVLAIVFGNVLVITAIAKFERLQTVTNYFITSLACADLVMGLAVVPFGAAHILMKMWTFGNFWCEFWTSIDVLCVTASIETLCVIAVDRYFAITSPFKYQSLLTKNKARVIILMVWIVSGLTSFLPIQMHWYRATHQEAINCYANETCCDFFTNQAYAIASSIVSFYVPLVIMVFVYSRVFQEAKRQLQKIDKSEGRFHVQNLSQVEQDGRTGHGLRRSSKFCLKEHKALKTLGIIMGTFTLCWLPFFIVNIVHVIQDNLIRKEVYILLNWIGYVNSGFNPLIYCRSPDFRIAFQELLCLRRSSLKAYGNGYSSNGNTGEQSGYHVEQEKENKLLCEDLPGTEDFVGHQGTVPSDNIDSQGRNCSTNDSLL
Experiment: qHTS validation assay of beta-arrestin-biased ligands of beta2-adrenergic receptor (AID 485366)
Details: cell-based beta-arrestin recruitment to ADRB2, qHTS; series mostly up to 46.1 µM
How it was run: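 Agonist activity is measured as luciferase luminescence downstream of beta-arrestin recruitment to recombinant beta2-AR in Tango cells. Exposure lasts 18 hr at 37 degrees C, and curves are categorized by r2, response size and activity.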

Row | SMILES | outcome
5 | CCOC(=O)Nc1ccc(NCc2ccc(F)cc2)nc1N | inactive
6 | O=C1c2c(O)ccc(O)c2C(=O)c2c(NCCNCCO)ccc(NCCNCCO)c21 | inactive
7 | CCC1(C)CC(=O)NC1=O (configuration not stated) | inactive
8 | NCCS(=O)(=O)O | inactive
9 | CN(C)CCC=C1c2ccccc2C=Cc2ccccc21 | inactive
10 | COc1ccc2[nH]cc(CCNC(C)=O)c2c1 | inactive
11 | CCCNCC(O)COc1ccccc1C(=O)CCc1ccccc1 (configuration not stated) | inactive
12 | O=C(c1ccc(F)cc1)C1CCN(CCn2c(=O)[nH]c3ccccc3c2=O)CC1 | inactive
13 | CC[N+](CC)(CC)CCOc1cccc(OCC[N+](CC)(CC)CC)c1OCC[N+](CC)(CC)CC | inactive
14 | NC(=O)OCC(COC(N)=O)c1ccccc1 | inactive
15 | Nc1nc2c(ncn2COC(CO)CO)c(=O)[nH]1 | inactive
16 | Cn1c(=O)c2[nH]cnc2n(C)c1=O | inactive

Target: ATP-dependent 6-phosphofructokinase (Trypanosoma brucei brucei) (UniProt O15648)
Sequence (O15648 whole entry, looked up): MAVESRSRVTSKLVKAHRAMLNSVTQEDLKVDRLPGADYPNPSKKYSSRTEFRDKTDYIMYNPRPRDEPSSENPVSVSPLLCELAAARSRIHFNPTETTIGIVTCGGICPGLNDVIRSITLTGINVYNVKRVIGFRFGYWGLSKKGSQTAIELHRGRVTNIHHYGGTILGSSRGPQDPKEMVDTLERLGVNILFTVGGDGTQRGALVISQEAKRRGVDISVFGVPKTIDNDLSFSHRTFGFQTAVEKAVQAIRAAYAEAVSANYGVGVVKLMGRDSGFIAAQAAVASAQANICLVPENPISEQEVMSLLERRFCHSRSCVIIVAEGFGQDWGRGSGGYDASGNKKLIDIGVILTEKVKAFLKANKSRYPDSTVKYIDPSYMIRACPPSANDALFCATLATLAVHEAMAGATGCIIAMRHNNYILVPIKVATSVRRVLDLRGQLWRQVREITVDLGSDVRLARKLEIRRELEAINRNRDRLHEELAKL
Experiment: qHTS Validation Assay to Find Inhibitors of T. brucei phosphofructokinase (AID 485368)
Details: T. brucei PFK enzyme assay, qHTS 7-point titration; series mostly up to 57.5 µM
How it was run: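 Inhibition derived from concentration-response curves of luminescence, ranked by r2, response size and curve class; the underlying reaction used 1.25 nM PFK, 0.1 mM ATP and 0.5 mM F6P, 45 min, room temperature.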

Row | SMILES | Potency
17 | COc1cc2nc(N3CCN(C(=O)c4ccco4)CC3)nc(N)c2cc1OC | inactive
18 | CN1CCC(=C2c3ccccc3C=Cc3ccccc32)CC1 | inactive
19 | Nc1c2c(nc3ccccc13)CCCC2 | inactive
20 | CCC1(C)CC(=O)NC1=O (configuration not stated) | inactive
21 | CC(C)NCC(O)COc1ccc(CCOCC2CC2)cc1 (configuration not stated) | inactive
22 | CN(C)c1nc(N(C)C)nc(N(C)C)n1 | inactive
23 | NCCS(=O)(=O)O | inactive
24 | CN(C)CCC=C1c2ccccc2C=Cc2ccccc21 | inactive
25 | CCC1(c2ccccc2)C(=O)NCNC1=O | inactive
26 | CCCNCC(O)COc1ccccc1C(=O)CCc1ccccc1 (configuration not stated) | inactive
27 | NC(=O)OCC(COC(N)=O)c1ccccc1 | inactive
28 | Nc1nc2c(ncn2COC(CO)CO)c(=O)[nH]1 | inactive
29 | CC(CCc1ccc(O)cc1)NCCc1ccc(O)c(O)c1 (configuration not stated) | inactive
30 | COc1ccccc1N1CCN(CC(O)COc2cccc3ccccc23)CC1 (configuration not stated) | inactive
31 | NCCc1cnc[nH]1 | inactive
32 | COc1cc2nc(N3CCN(C(=O)C4COc5ccccc5O4)CC3)nc(N)c2cc1OC (configuration not stated) | inactive

System: not listed separately
Experiment: Quantitative high throughput screen for delayed death inhibitors of the malarial parasite plastid, 96 hour incubation (AID 488745); note: nearly all actives have a fitted effect of over 70% in size; note: potency is the fitted concentration of half-maximal effect
Details: Plasmodium falciparum growth; series mostly up to 28.7 µM
How it was run: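 Two-generation (96 h) exposure of luciferase-reporter P. falciparum in erythrocytes, 2% hematocrit, 0.1% parasitemia final, 37 C, 5% CO2, RPMI 1640 with 0.5% Albumax. Growth inhibition scored by reduced luminescence.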

Row | SMILES | Potency
33 | O=C1c2c(O)ccc(O)c2C(=O)c2c(NCCNCCO)ccc(NCCNCCO)c21 | 1.31 µM (active)
34 | CCC1(C)CC(=O)NC1=O (configuration not stated) | inactive
35 | NCCS(=O)(=O)O | inactive
36 | Cn1c(=O)c2c(ncn2C)n(C)c1=O | inactive
37 | CCC1(c2ccccc2)C(=O)NCNC1=O | inactive
38 | COc1ccc2[nH]cc(CCNC(C)=O)c2c1 | inactive
39 | CCCNCC(O)COc1ccccc1C(=O)CCc1ccccc1 (configuration not stated) | 2.62 µM (active)
40 | CN1CCC(=C2c3ccccc3CC(=O)c3sccc32)CC1 | inactive
41 | NC(=O)OCC(COC(N)=O)c1ccccc1 | inactive
42 | Nc1nc2c(ncn2COC(CO)CO)c(=O)[nH]1 | inactive
43 | CC(CCc1ccc(O)cc1)NCCc1ccc(O)c(O)c1 (configuration not stated) | 5.86 µM (active)
44 | COc1ccccc1N1CCN(CC(O)COc2cccc3ccccc23)CC1 (configuration not stated) | inactive
45 | Cn1c(=O)c2[nH]cnc2n(C)c1=O | inactive
46 | NCCc1cnc[nH]1 | inactive
47 | COc1cc2nc(N3CCN(C(=O)C4COc5ccccc5O4)CC3)nc(N)c2cc1OC (configuration not stated) | 3.29 µM (active)
48 | CN(C)CCOC(c1ccccc1)c1ccccc1 | inactive
49 | NC12CC3CC(CC(C3)C1)C2 | inactive
50 | Cn1cnc2c1c(=O)[nH]c(=O)n2C | inactive

System: not listed separately
Experiment: Quantitative high throughput screen for delayed death inhibitors of the malarial parasite plastid, 48 hour incubation (AID 488752); note: nearly all actives have a fitted effect of over 65% in size; note: potency is the fitted concentration of half-maximal effect
Details: Plasmodium falciparum growth; series mostly up to 28.7 µM
How it was run: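 Cultures: infected erythrocytes at final 2% hematocrit and 0.1% parasitemia in Albumax-supplemented RPMI. Parasites express integrated firefly luciferase. Incubation with compound lasts 48 h before luminescent detection of remaining reporter activity.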

Row | SMILES | Potency
51 | N[C@@H](Cc1c[nH]c2ccc(O)cc12)C(=O)O | inactive
52 | O=C1c2c(O)ccc(O)c2C(=O)c2c(NCCNCCO)ccc(NCCNCCO)c21 | 2.08 µM (active)
53 | CCC1(C)CC(=O)NC1=O (configuration not stated) | inactive
54 | CC(C)NCC(O)COc1ccc(CCOCC2CC2)cc1 (configuration not stated) | inactive
55 | CN(C)c1nc(N(C)C)nc(N(C)C)n1 | inactive
56 | NCCS(=O)(=O)O | inactive
57 | Cn1c(=O)c2c(ncn2C)n(C)c1=O | inactive
58 | CCC1(c2ccccc2)C(=O)NCNC1=O | inactive
59 | COc1ccc2[nH]cc(CCNC(C)=O)c2c1 | inactive
60 | CCCNCC(O)COc1ccccc1C(=O)CCc1ccccc1 (configuration not stated) | 2.33 µM (active)
61 | CN1CCC(=C2c3ccccc3CC(=O)c3sccc32)CC1 | inactive
62 | CC[N+](CC)(CC)CCOc1cccc(OCC[N+](CC)(CC)CC)c1OCC[N+](CC)(CC)CC | inactive
63 | NC(=O)OCC(COC(N)=O)c1ccccc1 | inactive
64 | Nc1nc2c(ncn2COC(CO)CO)c(=O)[nH]1 | inactive
65 | CC(CCc1ccc(O)cc1)NCCc1ccc(O)c(O)c1 (configuration not stated) | 13.1 µM (active)
66 | COc1ccccc1N1CCN(CC(O)COc2cccc3ccccc23)CC1 (configuration not stated) | inactive
67 | Cn1c(=O)c2[nH]cnc2n(C)c1=O | inactive
68 | NCCc1cnc[nH]1 | inactive
69 | COc1cc2nc(N3CCN(C(=O)C4COc5ccccc5O4)CC3)nc(N)c2cc1OC (configuration not stated) | 4.15 µM (active)
70 | CN(C)CCOC(c1ccccc1)c1ccccc1 | inactive
71 | NC12CC3CC(CC(C3)C1)C2 | inactive
72 | Cn1cnc2c1c(=O)[nH]c(=O)n2C | inactive
